This passage reports PBM binding z-score results from the supplement of paper PMC6555819.

For this test, the system named is LXRa homodimer (NR concentration 270 nM). Description: PBM binding z-score (relative to random genomic background probes); higher = stronger binding; sequences stand for … in GC…GCGATTGACAGCGTAGAATGAAGG
Summed up: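 Binding z-scores take random background probes as their reference. They come from custom Agilent 4×180K protein-binding microarrays incubated 1 h with ligand-free nuclear receptor dimers, with antibodies against each partner (one per run) detecting binding. Scanned fluorescence was regression-normalized.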
As for CTACCAAGGTGGACAAGGTCGTTGATTACTATTC, the PBM binding z-score came out at 0.259. For AGAGTGAGGTTAAGATCAGGGAAACAGAATACAT, the PBM binding z-score came out at 0.665. Next, CCAGACAGGTGAAAGGGAACTCAGTCTGGTACGC: -0.366. Next, CGAACTAGGTCATGGACAGTGAATCTCCGCACGC: 0.076.

CGACCTAGGTCATCCAGGACAGTGAATACATTGA returned a PBM binding z-score of 0.586. The sequence TAGCCTAGGTCATGCGGGCCACTATAGTGTCGGC gave a PBM binding z-score of 0.309. Next, ACTAGCAGGCCCAGTTTGGGTCACTCAAACAAAG: -0.417.

TAGCCTAGGTCATTCAGGTGCCAGTATAGAAAGC gave a PBM binding z-score of 0.777. In turn, ATCCCTAGGTAAAGATAGTTCAGTGAATGCAAAT gave a PBM binding z-score of 0.337. Next, CAAACTAGGGCACCGGAAGGTCAAAGTCCGCATG: 2.88; CCCCGGAGGACAACAGGAGGTCAGAGCTGCCAGA: 2.5. Next, CAAACTAGGTCAAGAGGGCAAAGTCCGCTTCCCG: 1.14. The sequence ATCCAAAGGTCGACGAGGTGAGTATACACCGTTT returned a PBM binding z-score of 0.198. Next, TATACAGGGTCAAACGCCAGAGTACGAATGTCGA: 3.43. For the sequence ACTAGCAGGCCAAGTCTGGGTCACTCAAACAAAG, the PBM binding z-score was found to be 0.0484. Next, GCAGACAGGTGAAACGCAGGTGACTCAGGGTGGC: -0.506; ATCTGTAGGTAACCAAGTTCAGTGAATGCCGAAC: 0.477; CTTACTGGGCCATTCAGAGGTCATTGATCATATG: 6.7.

ATACCAAGGTGATCGTGAGGTCGTTCATACTAAC came in with a PBM binding z-score of 1.23.

Sequence TAGCCTAGGTCATTCAGTGGCCAGTATAGAAAGC displayed a PBM binding z-score of 0.592.

AGTCAAAGTTCCCTAGGTAACGTAAGATTCAGCT gave a PBM binding z-score of -0.0977. Consider TCTTGTAGATCAAGCAGGTGAAGAAAGCCTGAGT, for which the PBM binding z-score is -0.332.
